Test results from PubChem BioAssay.
Calls of active or inactive are those of the source.

Assay: budding yeast growth modifiers under rapamycin – strain BY4716, OD600, 96 h, primary screen (AID 1091); also: test concentration not given here
Details: S. cerevisiae BY4716 + rapamycin, higher = more signal, called active from +8 up or from −8 down

SMILES | z-score
C=CCOC(=O)[C@H]1[C@@H]2C(=O)O[C@@H](c3ccccc3)[C@@H](c3ccccc3)N2[C@@H](c2ccc(OCCOC(=O)[C@@H]3C[C@@H]4C(=O)N5CCC[C@H]5C(=O)N4[C@@H]3c3ccc(O)cc3)cc2)[C@]12C(=O)Nc1ccccc12 | 3.79 (inactive)
CC(C)OC(=O)CC(=O)CC(O)c1ccc(C#N)cc1 (stereo not given) | -0.602 (inactive)
O=C(OCCF)C1=CCC(c2cccc(Cl)c2)O1 (stereo not given) | 2.82 (inactive)
[N-]=[N+]=NCc1ccccc1[C@@H]1OC(c2ccc(OCCCO)cc2)=N[C@]1(Cc1ccccc1N=[N+]=[N-])C(=O)NCc1ccccc1 | 8.41 (active)
COc1ccc(C(O)C2C=CC3C(=O)N(c4ccccc4)C(=O)C3N2Nc2ccc([N+](=O)[O-])cc2)cc1OCc1ccccc1 (stereo not given) | 0.989 (inactive)
Cc1ccccc1C(O)C1C=CC2C(=O)N(C)C(=O)C2N1N1CCCCC1 (stereo not given) | -0.417 (inactive)
COCCOC(=O)N1C(=O)[C@@]2(c3cc(C#CCNC(N)=O)ccc31)[C@H](c1ccccc1OCCO)N1[C@H](c3ccccc3)[C@H](c3ccccc3)OC(=O)[C@H]1[C@@H]2C(N)=O | 3.25 (inactive)
O=C1C2C=CC(C(O)c3cccs3)N(Nc3ccccc3F)C2C(=O)N1c1ccccc1 (stereo not given) | -0.867 (inactive)
COC(=O)C1=CC(CCCO)=CC(C2CC2)N(Cc2sc3ccccc3c2Cl)C=C1C(=O)OC (stereo not given) | -1.55 (inactive)
COCCOC(=O)N1C(=O)[C@@]2(c3cc(C#Cc4ccc(OC)cc4)ccc31)[C@H](C(=O)N1CCN(c3ncccn3)CC1)[C@H]1C(=O)O[C@H](c3ccccc3)[C@H](c3ccccc3)N1[C@@H]2c1ccc(O)cc1 | 0.872 (inactive)
CN(C)C(=O)[C@]1(CCC(=O)OC(C)(C)C)N=C(c2ccc(OCCCO)cc2)O[C@@H]1c1ccccc1N=[N+]=[N-] | 0.0958 (inactive)
C=CCC(OC(C)=O)[C@@H]1[C@@H](N(Cc2cc3ccccc3o2)C(=O)c2ccc(C)cc2)c2cc(OCCCO)ccc2N1C(=O)c1ccc2ccccc2c1 (stereo not given in full) | 0.0217 (inactive)
COC(=O)[C@@]1(Cc2ccc(OC)cc2)[C@H]2c3cc(C(=O)N4CCCC4)n(Cc4ccccn4)c3C[C@H]2CN1C(=O)c1ccccc1 | 1.33 (inactive)
Cc1ccc(S[C@]2(C(=O)NCc3ccccc3)CC(=O)N(Cc3ccccc3Cl)[C@@H]2c2ccc(CO)cc2I)cc1 | 0.103 (inactive)
COc1ccc([Si](C)(C)[C@@H]2[C@@H](CCn3cc([C@H](O)c4ccccc4)nn3)O[C@]3(C(=O)N(Cc4cccc(N5CCOC5=O)c4)c4ccccc43)[C@H]2C)cc1 | 3.61 (inactive)
CCN(CC)c1ccc(N2CC=CC34O[C@@H]5/C=C\CCCOC(=O)C5[C@H]3C(=O)N(C(CO)C(C)C)[C@@H]4C2=O)cc1 (stereo not given in full) | -0.0204 (inactive)
Cc1ccc(S[C@]2(C(=O)NC3CC3)CC(=O)N(Cc3ccccc3)[C@@H]2c2ccc(CO)cc2)cc1 | -0.168 (inactive)
O=C1OCCC/C=C\[C@H]2OC34C=CCN(Cn5nnc6ccccc65)C(=O)[C@H]3N(CCCCCO)C(=O)[C@@H]4C12 (stereo not given in full) | -1.83 (inactive)
CCN(CC)c1ccc(N2CC=CC34O[C@@H]5C=CCCOC(=O)C5[C@H]3C(=O)N(CCCCCO)[C@@H]4C2=O)cc1 (stereo not given in full) | -0.818 (inactive)
O=C1O[C@@H](c2ccccc2)[C@@H](c2ccccc2)N2[C@@H](c3ccccc3OCCO)[C@]3(C(=O)Nc4ccc(C#CC5(O)CCCCCC5)cc43)[C@@H](C(=O)Nc3nc4ccccc4s3)[C@H]12 | 3.42 (inactive)
CCOC(=O)C1=C[C@@H](C(C)C)N(S(=O)(=O)c2ccc(C)cc2)[C@H]1c1ccc(C(C)C)cc1 | 0.612 (inactive)
C=CCC(OC(C)=O)[C@@H]1[C@@H](N(Cc2cccc3ccccc23)C(=O)c2cccc3ccccc23)c2cc(OCCCO)ccc2N1C(=O)c1ccc2ccccc2n1 (stereo not given in full) | -0.964 (inactive)
[N-]=[N+]=NCc1ccccc1C[C@]1(C(=O)NCCN2CCOCC2)N=C(c2ccc(OCCCO)cc2)O[C@H]1c1ccccc1N=[N+]=[N-] | 2.86 (inactive)
CC1=C2[C@@H](CCc3ccccc3)OB(O)C[C@@H]2n2c(=O)n(-c3ccccc3)c(=O)n2C1 | -0.535 (inactive)
COc1cc2c(cc1OC)CN(C(=O)[C@@H]1[C@H]3C(=O)O[C@H](c4ccccc4)[C@H](c4ccccc4)N3[C@H](c3ccccc3OCCO)[C@@]13C(=O)Nc1ccc(C#CCNC(N)=O)cc13)CC2 | 3.09 (inactive)
